Inconclusive results are not listed. Calls of active or inactive are those of the source. Unless noted, calls follow the shape of the dose curve; as a rule, active = well fitted curve in the direction sought with a large enough effect; inconclusive = small, poorly fitted or top-dose-only effect, or another doubt; inactive = no such curve, though single readings can be large; an effect the other way counts as inactive or inconclusive.
Experiments:
[1] = molecular target: T1, Tyrosine-protein phosphatase non-receptor type substrate 1 (Homo sapiens) + Leukocyte surface antigen CD47 (Homo sapiens) (UniProt P78324+Q08722); test: CD47-SIRPalpha protein protein interaction - LANCE assay qHTS validation (AID 1347057; active = well fitted curve in the direction sought with a large enough effect in the signal ratio, with a control signal flat, not every such curve was filed as active; the % refers to the signal ratio; also: 0% is about no effect); conditions: Recombinant CD47-His / biotin-SIRPalpha, TR-FRET ratio; series mostly up to 38.3 µM
How it was run: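 Inhibition of soluble CD47/SIRPalpha ectodomain association by titrated compounds, measured as 665/615 nm time-resolved FRET ratio after sequential 30 min room-temperature incubations.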

[2] = molecular target: T1, Tyrosine-protein phosphatase non-receptor type substrate 1 (Homo sapiens) + Leukocyte surface antigen CD47 (Homo sapiens); test: CD47-SIRPalpha protein protein interaction - HTRF assay qHTS validation (AID 1347058; active = well fitted curve in the direction sought with a large enough effect in the signal ratio, not every such curve was filed as active; the % refers to the signal ratio; also: 0% is about no effect); conditions: TR-FRET HTRF CD47-His / biotin-SIRPalpha binding, ratio 665/615; series mostly up to 38.3 µM
How it was run: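 Soluble extracellular domains (6His-CD47, Avi-tag-biotinylated SIRPalpha) in PBS pH 7.4 with 0.05% IGEPAL CA-630. Compounds were preincubated 30 min at RT with CD47 and anti-His-Eu, then SIRPalpha and SAV-XL665 were added. TR-FRET 665/615 ratio.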

[3] = molecular target: T1, Tyrosine-protein phosphatase non-receptor type substrate 1 (Homo sapiens) + Leukocyte surface antigen CD47 (Homo sapiens); test: CD47-SIRPalpha protein protein interaction - Alpha assay qHTS validation (AID 1347059); conditions: AlphaScreen CD47-His/biotin-SIRPalpha binding, LOPAC; series mostly up to 38.3 µM;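 also: bead proximity luminescence from CD47 binding SIRPalpha after compound preincubation with SIRPalpha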; also: potency is read from the fitted curve at half-maximal effect
How it was run: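 AlphaScreen signal between CD47-His (12.5 nM) and biotin-SIRPalpha (25 nM) soluble extracellular domains, bead-captured via Ni-NTA and streptavidin. Compounds, in 7-point titrations, met SIRPalpha 30 min before CD47; PBS pH 7.4 with 0.05% IGEPAL.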

[4] = molecular target: Parathyroid hormone/parathyroid hormone-related peptide receptor (Homo sapiens) (UniProt Q03431); test: qHTS for PTHR1 Agonists: Optimization Screen against the NCGC LOPAC library (AID 1347079); conditions: HEK293 GP2 PTHR1 GloSensor cAMP luminescence, 1 h; series mostly up to 57.1 µM;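 also: GloSensor cAMP luminescence in HEK-293 GP2 cells expressing human PTHR1 with IBMX; 0% is about no effect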
How it was run: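 HEK-293 GP2 cells, PTHR1 + GloSensor cAMP; 3000 cells/well, o/n. Luciferin + IBMX 0.5mM each (stock), 1 hr 37C. Cpd titration, 1 hr 37C. Lum after 15 min RT. Ctrl M-PTH(1-15) top 10uM.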

[5] = molecular target: N-terminal Xaa-Pro-Lys N-methyltransferase 1 (Homo sapiens) (UniProt Q9BV86); test: qHTS Assay for Inhibitors of N-terminal methyltransferase 1 (NTMT1): LOPAC validation of the NTMT1 SAHH-coupled ThioGlo3 Assay (AID 1347143); conditions: recombinant NTMT1, SAHH-coupled ThioGlo3 fluorescence; series mostly up to 114 µM;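 also: SAH from peptide methylation measured as thiol fluorescence via SAHH coupling and ThioGlo3; nearly all actives have a fitted effect of over 70% in size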; also: potency is read from the fitted curve at half-maximal effect
How it was run: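 NTMT1 125nM + cpds (various conc.), 1 min RT; add SAM 100uM/SAHH 10uM/ThioGlo3 15uM (addition mix). SAHH-coupled thiol detection, Ex340/Em450, t0 and 30 min RT; signal normalized to background. LOPAC 1280-cpd pilot.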

[6] = system: Zika virus NS2B-NS3 protease (unlinked); test: Optimization of GU AMC qHTS for Zika virus inhibitors: Unlinked NS2B-NS3 protease assay (AID 1347151); conditions: recombinant ZIKV NS2B-NS3 protease, fluorogenic AMC substrate; series mostly up to 52.5 µM; also: nearly all actives have a fitted effect of over 80% in size; also: potency is read from the fitted curve at half-maximal effect
How it was run: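 Noncovalent complex of NS2B hydrophilic domain and NS3 protease domain, 25 nM final, in 10 mM Tris-HCl pH 8.0, 0.01% Tween 20. AMC fluorescence change over 15 min at room temperature was fitted to a 4-parameter Hill equation.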

[7] = system: Zika virus NS2B-NS3 protease; test: Primary screen GU AMC qHTS for Zika virus inhibitors (AID 1347154); conditions: Zika NS2B-NS3 unlinked protease, AMC fluorogenic substrate; series mostly up to 54.1 µM; also: nearly all actives have a fitted effect of over 70% in size; also: potency is read from the fitted curve at half-maximal effect
How it was run: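 Fluorogenic AMC-substrate cleavage by noncovalent NS2B-NS3 protease complex (25 nM, pH 8.0 Tris buffer with Tween 20) followed for 15 minutes at room temperature (~20% conversion). Percent inhibition from ex340/em450 signal change, fitted by 4-parameter Hill equation.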

[8] = molecular target: Lysine-specific demethylase 5B (Homo sapiens) (UniProt Q9UGL1); test: Optimization screen for KDM5B Histone Demethylases FDH coupled qHTS against the LOPAC library (AID 1347166); conditions: KDM5B demethylation, FDH-coupled NADH fluorescence (FDH is formaldehyde dehydrogenase); at 57.5 µM (top of the series); also: 0% is about no effect
How it was run: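 KDM5BDeltaAP (200nM final) in 50mM HEPES pH 7.5, 0.01% Tween-20 was preincubated with compound for 10 min at room temperature. A substrate mix of 12.5uM H3K4Me3, 25uM a-ketoglutarate, ascorbate, Fe2+, NAD+ and formaldehyde dehydrogenase was then added. NADH fluorescence (340/450 nm) was read initially and after 30 min.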

[9] = NS1 protein of Zika virus - qHTS assay to identify small molecule inhibitors in human HEK 293 cells (AID 1347053); conditions: HEK293 ZIKV MR766 infection, NS1 TR-FRET, 24 h; series mostly up to 46.1 µM;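 also: plate controls were infected untreated cells for no effect and uninfected cells for full effect; nearly all actives have a fitted effect of over 55% in size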
How it was run: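 Compound-treated (1 h pre-infection) HEK 293 cells infected with ZIKV MR766, MOI = 0.5; after 24 h at 37 C, NS1 read by TR-FRET; data normalized to uninfected and infected controls.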

[10] = molecular target: Furin (Homo sapiens) (UniProt P09958); test: Furin counterscreen qHTS for Zika virus inhibitors (AID 1347149); conditions: furin enzymatic counterscreen, fluorogenic substrate; series mostly up to 57.5 µM; also: potency is read from the fitted curve at half-maximal effect; nearly all actives have a fitted effect of over 70% in size
How it was run: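 Counterscreen measures cleavage of 2 microM BOC-RVRR-AMC, below its ~15 microM Km, by 5 nM full-length human furin at pH 7.0 after a 15-min compound preincubation. Inhibition derives from the 15-min fluorescence increase at 37C.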

[11] = system: Zika virus NS2B-NS3 protease (linked construct); test: Confirmatory screen NINDS AMC qHTS for Zika virus inhibitors (AID 1347152); conditions: Purified linked NS2B-NS3, AMC substrate fluorescence; series mostly up to 56.6 µM; also: potency is read from the fitted curve at half-maximal effect; nearly all actives have a fitted effect of over 70% in size
How it was run: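 Purified NS2B-NS3 protease with NS2B hydrophilic domain linked to NS3 protease domain by flexible linker, 1 nM final in 10 mM Tris-HCl pH 8.0, 0.01% Tween 20. Compounds preincubated 15 min, room temperature; Bz-Nle-KRR-AMC 10 microM (Km 18.3 µM); 15-min fluorescence change, 4-parameter Hill fit.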

[12] = Vero cells viability qHTS for Zika virus inhibitors (AID 1347167); conditions: cytotoxicity counter-screen (Zika); series mostly up to 45.9 µM; also: % is scaled to controls: 0 for no effect and ±100 for the full control effect
How it was run: (§1)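 Luminescent ATP readout (CellTiter Glo) after 30 min at 37 degrees C gives viability; cells in DMEM + 4% FBS were treated 24 to 48 hours with compound, following overnight attachment.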

[13] = HepG2 cells viability qHTS for Zika virus inhibitors (AID 1347168); conditions: Zika counter-screen; series mostly up to 45.9 µM; also: % is scaled to controls: 0 for no effect and ±100 for the full control effect
How it was run: as §1

Sequence of N-terminal Xaa-Pro-Lys N-methyltransferase 1 (Homo sapiens) (Q9BV86 whole entry, looked up): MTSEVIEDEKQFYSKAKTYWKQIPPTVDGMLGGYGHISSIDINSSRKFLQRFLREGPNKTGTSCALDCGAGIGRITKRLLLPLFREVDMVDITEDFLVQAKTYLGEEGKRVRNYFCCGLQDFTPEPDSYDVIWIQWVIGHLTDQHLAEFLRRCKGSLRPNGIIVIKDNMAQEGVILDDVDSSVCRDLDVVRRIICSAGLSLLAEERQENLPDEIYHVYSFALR
Sequence of Parathyroid hormone/parathyroid hormone-related peptide receptor (Homo sapiens) (Q03431 whole entry, looked up): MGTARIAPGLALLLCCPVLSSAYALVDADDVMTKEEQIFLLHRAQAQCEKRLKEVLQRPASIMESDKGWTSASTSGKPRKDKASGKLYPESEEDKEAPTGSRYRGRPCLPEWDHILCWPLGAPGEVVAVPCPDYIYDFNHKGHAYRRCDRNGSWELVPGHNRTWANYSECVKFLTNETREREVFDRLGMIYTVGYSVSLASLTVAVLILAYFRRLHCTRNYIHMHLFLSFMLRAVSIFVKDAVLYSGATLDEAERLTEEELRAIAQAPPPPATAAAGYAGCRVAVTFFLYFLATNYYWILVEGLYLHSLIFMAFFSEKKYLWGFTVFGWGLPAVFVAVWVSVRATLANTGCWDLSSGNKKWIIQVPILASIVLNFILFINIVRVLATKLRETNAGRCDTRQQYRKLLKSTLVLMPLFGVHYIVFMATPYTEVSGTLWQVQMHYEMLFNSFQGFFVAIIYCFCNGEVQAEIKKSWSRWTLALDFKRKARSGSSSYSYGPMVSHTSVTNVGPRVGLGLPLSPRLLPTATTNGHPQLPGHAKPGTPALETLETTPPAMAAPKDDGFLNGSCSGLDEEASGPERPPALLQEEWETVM
T1 sequence (P78324 whole entry, looked up, the tested form may be a part): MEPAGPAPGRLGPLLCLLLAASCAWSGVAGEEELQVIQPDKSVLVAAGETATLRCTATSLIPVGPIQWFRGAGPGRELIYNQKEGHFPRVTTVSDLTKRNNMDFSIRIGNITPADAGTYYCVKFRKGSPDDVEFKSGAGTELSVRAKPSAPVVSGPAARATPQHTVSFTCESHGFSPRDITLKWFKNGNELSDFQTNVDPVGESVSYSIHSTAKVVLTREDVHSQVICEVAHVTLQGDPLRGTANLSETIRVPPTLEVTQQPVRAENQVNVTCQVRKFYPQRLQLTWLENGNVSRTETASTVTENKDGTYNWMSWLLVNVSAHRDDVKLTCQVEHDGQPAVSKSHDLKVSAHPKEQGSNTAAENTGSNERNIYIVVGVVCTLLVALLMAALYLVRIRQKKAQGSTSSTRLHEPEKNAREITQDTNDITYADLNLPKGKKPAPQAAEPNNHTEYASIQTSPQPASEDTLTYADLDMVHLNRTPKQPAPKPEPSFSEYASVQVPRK
T1 sequence (Q08722 whole entry, looked up, the tested form may be a part): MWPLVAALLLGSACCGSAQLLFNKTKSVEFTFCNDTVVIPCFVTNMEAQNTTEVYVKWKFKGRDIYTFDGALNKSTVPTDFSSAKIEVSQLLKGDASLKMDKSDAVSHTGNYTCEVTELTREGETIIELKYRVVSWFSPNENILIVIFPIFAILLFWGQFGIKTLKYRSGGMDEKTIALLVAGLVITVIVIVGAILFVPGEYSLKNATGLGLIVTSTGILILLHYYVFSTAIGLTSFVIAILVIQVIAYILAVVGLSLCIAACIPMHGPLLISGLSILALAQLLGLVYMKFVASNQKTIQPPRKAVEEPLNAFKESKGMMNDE
Sequence of Lysine-specific demethylase 5B (Homo sapiens) (Q9UGL1 whole entry, looked up): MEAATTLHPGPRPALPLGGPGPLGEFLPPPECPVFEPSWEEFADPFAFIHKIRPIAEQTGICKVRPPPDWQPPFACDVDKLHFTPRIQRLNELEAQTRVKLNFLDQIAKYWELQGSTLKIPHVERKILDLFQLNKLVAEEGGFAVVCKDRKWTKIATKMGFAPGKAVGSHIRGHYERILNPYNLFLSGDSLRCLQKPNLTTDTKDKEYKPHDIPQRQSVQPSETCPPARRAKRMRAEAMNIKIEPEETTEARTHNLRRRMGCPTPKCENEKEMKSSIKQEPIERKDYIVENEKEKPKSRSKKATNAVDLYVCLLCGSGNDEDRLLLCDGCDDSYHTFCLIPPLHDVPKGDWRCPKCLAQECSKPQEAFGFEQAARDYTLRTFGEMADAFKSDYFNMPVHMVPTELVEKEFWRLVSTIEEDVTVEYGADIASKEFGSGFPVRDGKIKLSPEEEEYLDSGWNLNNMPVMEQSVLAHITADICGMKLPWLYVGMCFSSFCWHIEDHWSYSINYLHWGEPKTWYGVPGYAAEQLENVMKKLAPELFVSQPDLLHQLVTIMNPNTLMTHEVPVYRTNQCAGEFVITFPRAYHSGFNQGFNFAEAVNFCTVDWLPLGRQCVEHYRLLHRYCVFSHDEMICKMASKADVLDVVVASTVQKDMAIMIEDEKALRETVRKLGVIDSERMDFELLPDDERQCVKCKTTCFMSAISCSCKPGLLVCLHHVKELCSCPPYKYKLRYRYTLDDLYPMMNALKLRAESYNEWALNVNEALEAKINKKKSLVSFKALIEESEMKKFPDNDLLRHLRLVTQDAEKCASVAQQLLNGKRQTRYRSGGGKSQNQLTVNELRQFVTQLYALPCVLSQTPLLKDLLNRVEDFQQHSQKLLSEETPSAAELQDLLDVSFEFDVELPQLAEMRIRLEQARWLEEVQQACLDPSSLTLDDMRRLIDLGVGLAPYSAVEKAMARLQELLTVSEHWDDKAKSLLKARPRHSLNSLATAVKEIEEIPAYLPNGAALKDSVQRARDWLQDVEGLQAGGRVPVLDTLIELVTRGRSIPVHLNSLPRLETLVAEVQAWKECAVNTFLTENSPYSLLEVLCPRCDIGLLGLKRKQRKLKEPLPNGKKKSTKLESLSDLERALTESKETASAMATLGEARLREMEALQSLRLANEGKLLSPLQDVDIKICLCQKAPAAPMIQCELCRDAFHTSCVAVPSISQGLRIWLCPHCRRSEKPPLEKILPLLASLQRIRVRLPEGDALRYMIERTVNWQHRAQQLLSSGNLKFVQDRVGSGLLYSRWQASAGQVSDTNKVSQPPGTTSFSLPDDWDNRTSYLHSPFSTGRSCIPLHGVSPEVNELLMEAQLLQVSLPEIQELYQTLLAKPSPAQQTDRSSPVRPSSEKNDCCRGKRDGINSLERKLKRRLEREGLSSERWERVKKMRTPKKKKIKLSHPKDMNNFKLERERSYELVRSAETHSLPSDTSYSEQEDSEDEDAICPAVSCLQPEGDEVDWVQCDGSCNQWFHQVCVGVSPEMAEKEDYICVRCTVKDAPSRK
Sequence of Furin (Homo sapiens) (P09958 whole entry, looked up): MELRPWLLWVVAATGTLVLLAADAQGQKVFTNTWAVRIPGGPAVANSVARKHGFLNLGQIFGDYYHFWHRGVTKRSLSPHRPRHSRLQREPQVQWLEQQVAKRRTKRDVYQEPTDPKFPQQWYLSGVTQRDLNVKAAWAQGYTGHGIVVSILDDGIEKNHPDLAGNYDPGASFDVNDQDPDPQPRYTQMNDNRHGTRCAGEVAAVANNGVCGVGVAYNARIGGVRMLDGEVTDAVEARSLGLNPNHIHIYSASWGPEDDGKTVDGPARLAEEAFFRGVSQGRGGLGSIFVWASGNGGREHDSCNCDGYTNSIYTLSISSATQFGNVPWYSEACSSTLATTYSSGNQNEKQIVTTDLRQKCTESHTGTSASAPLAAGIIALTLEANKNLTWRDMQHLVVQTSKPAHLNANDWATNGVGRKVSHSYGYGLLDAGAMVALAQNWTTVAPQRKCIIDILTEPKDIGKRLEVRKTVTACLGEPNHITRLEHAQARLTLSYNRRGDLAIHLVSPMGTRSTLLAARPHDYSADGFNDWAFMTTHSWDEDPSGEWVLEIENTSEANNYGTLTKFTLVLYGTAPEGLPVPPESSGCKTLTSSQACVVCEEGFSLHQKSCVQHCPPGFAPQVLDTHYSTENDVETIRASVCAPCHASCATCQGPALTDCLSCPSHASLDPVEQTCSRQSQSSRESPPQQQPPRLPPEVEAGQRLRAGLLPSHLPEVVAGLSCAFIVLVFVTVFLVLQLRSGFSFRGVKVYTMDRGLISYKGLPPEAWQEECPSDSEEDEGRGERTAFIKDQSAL

C=C1C(=O)O[C@@H]2[C@H]3O[C@]3(C)CCC=C(C)CC[C@@H]12
inactive: Potency [1] | outcome [2] | Potency [3] | Potency [4] | Potency [5] | Potency [6] | Potency [7]

CC[n+]1c(/C=C/C=C2/N(C)c3ccccc3C2(C)C)sc2ccccc21
inactive: Potency [4] | activity, negative = inhibition [8] -25%
active: Potency [3] 7.36 µM | Potency [5] 35.5 µM

COc1ccccc1N1CCN(CCCCNC(=O)c2ccc3ccccc3c2)CC1
inactive: Potency [9] | Potency [1] | Potency [5] | Potency [6] | activity, negative = inhibition [8] -7.43%

CC(C)NC[C@H](O)COc1cccc2ccccc12
inactive: Potency [9] | outcome [2] | Potency [3] | Potency [4] | Potency [7] | activity, negative = inhibition [8] -12%

CC(O)C(O)[C@H]1CNc2nc(N)[nH]c(=O)c2N1 (stereo not given in full)
active: Potency [5] 28.2 µM | Potency [6] 26.7 µM
inactive: Potency [9] | Potency [4]

CC(=O)O[C@H]1CC2(C)[C@@H](C[C@@H](O)[C@H]3[C@@]4(C)CC[C@@H](O)[C@@H](C)[C@@H]4CC[C@@]32C)C1=C(CCC=C(C)C)C(=O)O (stereo not given in full)
inactive: Potency [4] | Potency [5] | activity, negative = inhibition [8] -4.8%

N#C/C(=C\c1ccc(O)c(O)c1)C(=O)NCCCNC(=O)/C(C#N)=C/c1ccc(O)c(O)c1
inactive: Potency [9] | Potency [4]
active: Potency [5] 39.8 µM | Potency [6] 0.597 µM

OC1(c2ccc(Cl)cc2)CCN(Cc2c[nH]c3ccccc23)CC1
inactive: Potency [1] | outcome [2] | Potency [3] | Potency [4] | Potency [5] | Potency [6] | Potency [7]

CC#CCOC(=O)c1c(C)nc2sc3c(c2c1N)CCC(O)C3 (stereo not given)
inactive: Potency [9] | Potency [3] | Potency [4]
active: Potency [5] 56.2 µM

COc1ccccc1N1CCN(CCN(C(=O)c2ccc(F)cc2)c2ccccn2)CC1
inactive: Potency [9] | Potency [4] | Potency [5] | Potency [6]

Cn1c(=O)c2[nH]c(-c3ccc(S(=O)(=O)O)cc3)nc2n(C)c1=O
active: Potency [5] 12.6 µM | Potency [10] 12.1 µM | Potency [11] 6.81 µM | Potency [7] 5.32 µM
inactive: Potency [9] | Potency [3] | Potency [4] | Potency [6] | activity, negative = inhibition [8] 39.3% | Potency [12] | outcome [13]

CN1Cc2sccc2C(c2ccc(O)c(O)c2)C1 (stereo not given)
inactive: Potency [9] | Potency [1] | Potency [4] | Potency [6]
active: Potency [5] 39.8 µM

O=C(N[C@@H](Cc1ccccc1)C(=O)CCl)OCc1ccccc1
inactive: Potency [1] | outcome [2] | Potency [3] | Potency [4]

N[C@@H](CCC(=O)N[C@H](CSN=O)C(=O)NCC(=O)O)C(=O)O
inactive: Potency [1] | outcome [2] | Potency [3] | Potency [4] | Potency [5]

O=c1ccn([C@@H]2O[C@H](COP(=O)(O)OP(=O)(O)O)[C@@H](O)[C@H]2O)c(=O)[nH]1
inactive: Potency [9] | Potency [1] | Potency [4] | Potency [5] | Potency [6] | Potency [7] | activity, negative = inhibition [8] -0.701%
